# Records with an inconclusive call do not appear. The source holds several records for some structures; these can differ, active in one and inactive in another. Calls of active or inactive are those of the source. Rule for the calls, unless noted: active = hit-call score of the fitted dose curve at least 0.9, where 1 is the maximum; inconclusive = response in the unintended direction; inactive = score below 0.9.
# What was measured:
# [1] = target: human Acid Phosphatase 1 (ACP1), ACP1 (gene 52) (UniProt P24666); assay: NVS_ENZ_hACP1: NovaScreen (NVS) Enzymatic Assay for human Acid Phosphatase 1 (ACP1) (AID 2283136)
# human Acid Phosphatase 1 (ACP1), ACP1 (gene 52), sequence (P24666 whole entry, looked up): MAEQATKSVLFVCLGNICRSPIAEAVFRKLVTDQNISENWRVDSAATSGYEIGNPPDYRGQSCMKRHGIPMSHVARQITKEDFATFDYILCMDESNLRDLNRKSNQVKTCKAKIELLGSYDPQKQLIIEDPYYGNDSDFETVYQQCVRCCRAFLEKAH
# In short: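 Recombinant enzyme expressed in Sf9 cells, tested cell-free; activity read by fluorescence with electrophoretic mobility shift separation of substrate and product, 1.5 h after dosing. Primary screen in duplicate at 25 uM, actives then run in concentration series; loss of signal versus DMSO.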
# [2] = target: human Caspase 5 (CASP5), CASP5 (gene 838) (UniProt P51878); assay: NVS_ENZ_hCASP5: NovaScreen (NVS) Enzymatic Assay for human Caspase 5 (CASP5) (AID 2283137)
# human Caspase 5 (CASP5), CASP5 (gene 838), sequence (P51878 whole entry, looked up): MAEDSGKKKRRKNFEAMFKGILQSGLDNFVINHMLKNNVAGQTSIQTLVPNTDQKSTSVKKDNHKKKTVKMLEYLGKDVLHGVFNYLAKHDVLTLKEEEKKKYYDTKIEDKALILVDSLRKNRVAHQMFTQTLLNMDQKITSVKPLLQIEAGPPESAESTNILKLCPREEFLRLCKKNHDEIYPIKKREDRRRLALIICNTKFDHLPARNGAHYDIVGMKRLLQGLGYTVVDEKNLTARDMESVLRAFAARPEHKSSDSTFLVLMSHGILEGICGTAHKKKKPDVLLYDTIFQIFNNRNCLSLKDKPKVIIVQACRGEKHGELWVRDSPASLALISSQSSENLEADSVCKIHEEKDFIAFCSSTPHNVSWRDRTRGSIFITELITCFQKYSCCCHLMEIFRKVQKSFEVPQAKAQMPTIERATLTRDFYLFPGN
# In short: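 Recombinant human caspase 5 expressed in E. coli, fluorogenic substrate, fluorescence read 2 h after dosing. Single-point 25 uM duplicate screen, then concentration-response to maximum 50 uM for actives; DMSO baseline.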
# CDK2 (gene 1017) = CDK2 (gene 1017) (UniProt P24941); assay: NVS_ENZ_hCDK2: NovaScreen (NVS) Enzymatic Assay for human Cyclin-Cependent Kinase 2 (CDK2) (AID 2283144)
# In short: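 Cell-free recombinant human CDK2 with fluorescent substrate, product separated by electrophoretic mobility shift; 1 hr read. Primary screen at 25 uM in duplicate, actives retested in concentration-response up to 50 uM; loss of signal versus DMSO.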
# [3] = target: human Caspase 8 (CASP8), CASP8 (gene 841) (UniProt Q14790); assay: NVS_ENZ_hCASP8: NovaScreen (NVS) Enzymatic Assay for human Caspase 8 (CASP8) (AID 2283146)
# human Caspase 8 (CASP8), CASP8 (gene 841), sequence (Q14790 whole entry, looked up): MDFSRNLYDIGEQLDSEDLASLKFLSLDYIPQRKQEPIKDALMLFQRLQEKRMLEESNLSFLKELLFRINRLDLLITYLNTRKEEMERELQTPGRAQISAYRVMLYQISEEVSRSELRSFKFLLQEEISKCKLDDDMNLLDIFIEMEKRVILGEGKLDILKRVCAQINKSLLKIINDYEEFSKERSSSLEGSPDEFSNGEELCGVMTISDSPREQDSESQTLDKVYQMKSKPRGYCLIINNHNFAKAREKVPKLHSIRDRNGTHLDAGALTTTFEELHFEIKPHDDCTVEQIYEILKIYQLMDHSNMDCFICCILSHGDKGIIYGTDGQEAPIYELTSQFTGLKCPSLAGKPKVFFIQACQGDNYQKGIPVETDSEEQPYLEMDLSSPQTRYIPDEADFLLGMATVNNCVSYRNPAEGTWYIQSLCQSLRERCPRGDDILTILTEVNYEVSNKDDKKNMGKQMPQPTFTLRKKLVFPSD
# In short: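 E. coli-expressed enzyme was used in a cell-free fluorogenic substrate assay read 1 h after dosing. Loss of signal was scored relative to DMSO, and the primary screen was run in duplicate at 25 uM.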
# [4] = target: human Casein Kinase 2- alpha 2 beta 2 (CK2a2b2), CSNK2A1 (gene 1457) (UniProt P68400); assay: NVS_ENZ_hCK2a2b2: NovaScreen (NVS) Enzymatic Assay for human Casein Kinase 2- alpha 2 beta 2 (CK2a2b2) (AID 2283147)
# human Casein Kinase 2- alpha 2 beta 2 (CK2a2b2), CSNK2A1 (gene 1457), sequence (P68400 whole entry, looked up): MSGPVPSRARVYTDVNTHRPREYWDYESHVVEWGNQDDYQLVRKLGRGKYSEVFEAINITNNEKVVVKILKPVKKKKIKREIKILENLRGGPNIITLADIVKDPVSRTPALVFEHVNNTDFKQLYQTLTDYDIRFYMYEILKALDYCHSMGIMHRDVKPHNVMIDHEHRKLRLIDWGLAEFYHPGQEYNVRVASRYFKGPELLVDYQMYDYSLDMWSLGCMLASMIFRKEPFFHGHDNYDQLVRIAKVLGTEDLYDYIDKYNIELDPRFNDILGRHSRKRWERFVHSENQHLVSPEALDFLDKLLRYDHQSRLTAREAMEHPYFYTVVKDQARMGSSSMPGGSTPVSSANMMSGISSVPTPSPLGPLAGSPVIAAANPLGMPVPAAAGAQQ
# In short: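 Cell-free recombinant CK2 α2β2 holoenzyme with a fluorescent peptide substrate; product separated by electrophoretic mobility shift and read 1 h after dosing. Single-point screen at 25 uM in duplicate; actives were followed with concentration-response up to 50 uM versus DMSO.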
# [5] = target: Cytochrome P450 2C19 (Homo sapiens) (UniProt P33261); assay: NVS_ADME_hCYP2C19: NovaScreen (NVS) CYP450-related Enzyme Activity (ADME) Assay for human CYP2C19 (AID 2283113);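 for AC50: potency for inhibition seen as loss of fluorescent signal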
# In short: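 Cell-free assay of recombinant human CYP2C19 expressed in insect cells, with a fluorogenic substrate; fluorescence intensity read 1 hour after dosing. Loss of signal relative to acetonitrile negative control indicates inhibition. Primary screen at 10 uM in duplicate, then concentration series.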
# [6] = target: human AKT serine/threonine Kinase 1 (AKT1), AKT1 (gene 207) (UniProt P31749); assay: NVS_ENZ_hAKT1: NovaScreen (NVS) Enzymatic Assay for human AKT serine/threonine Kinase 1 (AKT1) (AID 2283138)
# human AKT serine/threonine Kinase 1 (AKT1), AKT1 (gene 207), sequence (P31749 whole entry, looked up): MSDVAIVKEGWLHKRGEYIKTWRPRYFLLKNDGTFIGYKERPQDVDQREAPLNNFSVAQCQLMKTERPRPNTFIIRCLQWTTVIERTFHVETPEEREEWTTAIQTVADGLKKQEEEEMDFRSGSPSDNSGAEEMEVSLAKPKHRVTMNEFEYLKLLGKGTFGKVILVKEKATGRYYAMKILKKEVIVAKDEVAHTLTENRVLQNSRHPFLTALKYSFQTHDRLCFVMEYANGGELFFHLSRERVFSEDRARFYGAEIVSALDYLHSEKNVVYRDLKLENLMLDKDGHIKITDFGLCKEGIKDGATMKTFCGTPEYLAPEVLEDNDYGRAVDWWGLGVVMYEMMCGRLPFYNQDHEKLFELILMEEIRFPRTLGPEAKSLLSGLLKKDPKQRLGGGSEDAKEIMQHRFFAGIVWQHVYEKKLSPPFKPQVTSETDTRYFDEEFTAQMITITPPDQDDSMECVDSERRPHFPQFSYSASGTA
# In short: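 Recombinant human AKT1 with a specific substrate, product separated by electrophoretic mobility shift, read after 1 h. Compounds at 25 uM in duplicate, then concentration-response up to 50 uM for hits; inhibition relative to DMSO.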
# Caspase-3 (Homo sapiens) = Caspase-3 (Homo sapiens) (UniProt P42574); assay: NVS_ENZ_hCASP3: NovaScreen (NVS) Enzymatic Assay for human Caspase 3 (CASP3) (AID 2283139)
# Caspase-3 (Homo sapiens), sequence (P42574 whole entry, looked up): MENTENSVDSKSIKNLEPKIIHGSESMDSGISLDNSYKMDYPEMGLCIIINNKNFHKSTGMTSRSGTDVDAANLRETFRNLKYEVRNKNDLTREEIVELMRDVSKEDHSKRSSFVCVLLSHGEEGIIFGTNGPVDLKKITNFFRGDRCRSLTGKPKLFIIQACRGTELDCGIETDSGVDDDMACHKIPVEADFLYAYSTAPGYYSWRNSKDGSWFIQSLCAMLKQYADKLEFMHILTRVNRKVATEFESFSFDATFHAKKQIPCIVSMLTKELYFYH
# In short: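 Recombinant human caspase-3 from E. coli with a fluorogenic substrate, read by fluorescence 1 h after dosing. Primary screen in duplicate at 25 uM. Actives (for example ≥30% inhibition) rerun as concentration-response up to 50 uM.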
# [7] = target: rat CYP2D2, Cyp2d26 (gene 25053) (UniProt P10634); assay: NVS_ADME_rCYP2D2: NovaScreen (NVS) CYP450-related Enzyme Activity (ADME) Assay for rat CYP2D2 (AID 2283124)
# In short: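 Recombinant rat CYP2D2 in a cell-free fluorogenic activity assay, fluorescence read 0.75 h after dosing. Primary screen in duplicate at 10 uM; actives re-run singly in concentration-response to 20 uM, relative to acetonitrile.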
# [8] = target: rat CYP2A1, Cyp2a1 (gene 24894) (UniProt P11711); assay: NVS_ADME_rCYP2A1: NovaScreen (NVS) CYP450-related Enzyme Activity (ADME) Assay for rat CYP2A1 (AID 2283114; active = hit-call score of the fitted dose curve at least 0.9, where 1 is the maximum; inactive = score below 0.9)
# rat CYP2A1, Cyp2a1 (gene 24894), sequence (P11711 whole entry, looked up): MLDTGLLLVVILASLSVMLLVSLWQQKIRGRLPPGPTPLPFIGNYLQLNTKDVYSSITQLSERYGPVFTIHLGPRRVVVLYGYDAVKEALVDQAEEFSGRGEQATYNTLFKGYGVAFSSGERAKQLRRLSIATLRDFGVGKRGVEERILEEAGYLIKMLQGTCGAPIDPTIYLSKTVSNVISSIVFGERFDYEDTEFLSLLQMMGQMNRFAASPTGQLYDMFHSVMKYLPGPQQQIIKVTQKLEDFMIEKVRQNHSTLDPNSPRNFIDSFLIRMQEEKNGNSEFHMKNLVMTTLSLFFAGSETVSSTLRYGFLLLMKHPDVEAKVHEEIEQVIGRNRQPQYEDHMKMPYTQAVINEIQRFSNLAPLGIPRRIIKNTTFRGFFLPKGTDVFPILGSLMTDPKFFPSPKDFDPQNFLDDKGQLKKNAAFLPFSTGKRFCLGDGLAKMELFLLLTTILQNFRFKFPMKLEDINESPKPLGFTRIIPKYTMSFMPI
# In short: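 Recombinant rat CYP2A1, cell-free, fluorogenic substrate turnover read by fluorescence intensity 0.75 h after dosing. Primary screen at 10 uM in duplicate; actives rerun as concentration-response up to 20 uM; loss of signal versus acetonitrile control.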
# [9] = target: human Beta-secretase (BACE), BACE1 (gene 23621) (UniProt P56817); assay: NVS_ENZ_hBACE: NovaScreen (NVS) Enzymatic Assay for human Beta-secretase (BACE) (AID 2283140);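 note: hits are inhibitors that reduce fluorescent substrate signal versus DMSO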
# human Beta-secretase (BACE), BACE1 (gene 23621), sequence (P56817 whole entry, looked up): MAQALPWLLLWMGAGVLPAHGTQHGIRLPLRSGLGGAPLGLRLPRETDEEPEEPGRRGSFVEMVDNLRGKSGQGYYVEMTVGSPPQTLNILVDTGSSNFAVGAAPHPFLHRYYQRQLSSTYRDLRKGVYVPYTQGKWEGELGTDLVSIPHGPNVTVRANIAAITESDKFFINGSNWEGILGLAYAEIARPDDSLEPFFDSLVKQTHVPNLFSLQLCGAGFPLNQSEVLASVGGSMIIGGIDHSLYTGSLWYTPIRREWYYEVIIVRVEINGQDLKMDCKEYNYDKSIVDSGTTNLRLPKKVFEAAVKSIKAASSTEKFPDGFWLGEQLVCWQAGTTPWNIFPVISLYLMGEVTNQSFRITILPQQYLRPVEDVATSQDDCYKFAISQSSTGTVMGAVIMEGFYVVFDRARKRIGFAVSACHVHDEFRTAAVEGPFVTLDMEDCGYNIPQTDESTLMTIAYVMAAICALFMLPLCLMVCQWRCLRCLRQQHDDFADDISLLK
# In short: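 Cell-free assay of recombinant Sf9-expressed human BACE with fluorescent substrate, read by fluorescence intensity after 1 h. Primary screen in duplicate at 25 uM; actives then run in concentration series; loss of signal relative to DMSO.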
# [10] = target: rat CYP2C13, Cyp2c13 (gene 171521) (UniProt P20814); assay: NVS_ADME_rCYP2C13: NovaScreen (NVS) CYP450-related Enzyme Activity (ADME) Assay for rat CYP2C13 (AID 2283121)
# rat CYP2C13, Cyp2c13 (gene 171521), sequence (P20814 whole entry, looked up): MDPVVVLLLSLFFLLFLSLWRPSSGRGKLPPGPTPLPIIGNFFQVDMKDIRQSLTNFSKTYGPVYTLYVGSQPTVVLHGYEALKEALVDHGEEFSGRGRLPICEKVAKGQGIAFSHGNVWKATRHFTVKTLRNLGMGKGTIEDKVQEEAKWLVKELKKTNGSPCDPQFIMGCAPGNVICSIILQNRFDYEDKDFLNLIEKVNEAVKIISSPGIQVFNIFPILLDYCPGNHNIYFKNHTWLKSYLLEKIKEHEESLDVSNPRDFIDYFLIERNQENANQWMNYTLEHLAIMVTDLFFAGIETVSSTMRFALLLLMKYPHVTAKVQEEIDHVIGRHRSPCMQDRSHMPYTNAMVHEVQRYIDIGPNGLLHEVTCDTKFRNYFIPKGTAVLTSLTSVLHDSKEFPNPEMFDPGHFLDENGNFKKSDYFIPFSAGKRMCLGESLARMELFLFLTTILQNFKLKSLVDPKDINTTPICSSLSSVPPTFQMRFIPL
# In short: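 Recombinant rat CYP2C13 with fluorogenic substrate, 0.75 h cell-free incubation; primary screen in duplicate at 10 uM, actives followed in concentration series. Fluorescence loss relative to acetonitrile control indicates inhibition.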
# [11] = target: rat CYP2C11, Cyp2c11 (gene 29277) (UniProt P08683); assay: NVS_ADME_rCYP2C11: NovaScreen (NVS) CYP450-related Enzyme Activity (ADME) Assay for rat CYP2C11 (AID 2283118)
# rat CYP2C11, Cyp2c11 (gene 29277), sequence (P08683 whole entry, looked up): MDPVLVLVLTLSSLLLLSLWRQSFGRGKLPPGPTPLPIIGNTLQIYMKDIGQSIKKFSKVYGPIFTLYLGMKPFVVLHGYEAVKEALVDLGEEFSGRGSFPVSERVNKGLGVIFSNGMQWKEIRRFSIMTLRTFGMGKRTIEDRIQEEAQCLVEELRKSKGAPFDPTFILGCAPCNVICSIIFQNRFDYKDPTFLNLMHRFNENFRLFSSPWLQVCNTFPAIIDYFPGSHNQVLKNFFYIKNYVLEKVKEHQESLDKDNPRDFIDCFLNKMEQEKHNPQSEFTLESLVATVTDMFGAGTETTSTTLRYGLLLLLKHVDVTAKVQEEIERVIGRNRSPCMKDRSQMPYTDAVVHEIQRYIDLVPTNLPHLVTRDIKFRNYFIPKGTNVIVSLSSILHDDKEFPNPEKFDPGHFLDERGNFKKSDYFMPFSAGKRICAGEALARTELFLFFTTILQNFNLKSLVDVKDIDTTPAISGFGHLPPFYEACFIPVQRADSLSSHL
# In short: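 Cell-free recombinant rat enzyme with fluorescent substrate; readout 0.33 h after dosing, loss of signal versus acetonitrile control. Initial duplicate single-point at 10 uM; actives rerun in concentration series.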
# rat CYP2C6, gene 293989 = assay: NVS_ADME_rCYP2C6: NovaScreen (NVS) CYP450-related Enzyme Activity (ADME) Assay for rat CYP2C6 (AID 2283120)
# In short: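 Cell-free recombinant rat CYP2C6 with fluorogenic substrate, read by fluorescence 1 h after dosing; acetonitrile as negative control. Primary screen at 10 uM in duplicate, actives then in concentration-response up to 20 uM.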
# [12] = target: human AKT serine/threonine Kinase 2 (AKT2), AKT2 (gene 208) (UniProt P31751); assay: NVS_ENZ_hAKT2: NovaScreen (NVS) Enzymatic Assay for human AKT serine/threonine Kinase 2 (AKT2) (AID 2283141)
# human AKT serine/threonine Kinase 2 (AKT2), AKT2 (gene 208), sequence (P31751 whole entry, looked up): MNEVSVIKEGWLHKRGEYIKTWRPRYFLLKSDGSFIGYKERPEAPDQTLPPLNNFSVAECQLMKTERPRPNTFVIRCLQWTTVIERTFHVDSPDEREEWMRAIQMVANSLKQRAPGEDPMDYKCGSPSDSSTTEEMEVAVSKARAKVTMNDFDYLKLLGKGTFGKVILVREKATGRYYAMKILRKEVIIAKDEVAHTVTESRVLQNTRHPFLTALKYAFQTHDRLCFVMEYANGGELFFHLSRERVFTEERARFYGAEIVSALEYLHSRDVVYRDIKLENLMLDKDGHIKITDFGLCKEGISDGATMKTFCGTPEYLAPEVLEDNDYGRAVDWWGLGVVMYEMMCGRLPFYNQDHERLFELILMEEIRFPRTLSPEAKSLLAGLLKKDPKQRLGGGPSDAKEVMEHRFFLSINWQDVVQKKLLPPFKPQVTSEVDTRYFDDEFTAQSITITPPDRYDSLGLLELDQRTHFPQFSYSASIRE
# In short: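 Cell-free fluorescence/electrophoretic mobility shift readout of recombinant human AKT2 activity, 1 h after chemical dosing. Duplicate primary screen at 25 uM, then singleton concentration-response up to 50 uM; loss of signal versus DMSO baseline.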
# rat CYP3A1, gene 25642 = assay: NVS_ADME_rCYP3A1: NovaScreen (NVS) CYP450-related Enzyme Activity (ADME) Assay for rat CYP3A1 (AID 2283126)
# In short: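 Cell-free recombinant CYP assay with fluorescent substrate, read 0.5 h after dosing. Screened at 10 uM in duplicate, hits at up to 20 uM in concentration-response; loss of signal versus acetonitrile baseline.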
structure (smiles),measurement,setting,value
O=C(O)C1(C(=O)Nc2ccc(Cl)cc2Cl)CC1,AC50,[1],39.2 µM (active)
same,AC50,[2],3.02 µM (active)
same,AC50,CDK2 (gene 1017),7.29 µM (active)
same,AC50,[3],7.55 µM (active)
same,AC50,[4],12.7 µM (active)
CC(C)CCCCCCc1ccc(O)cc1,AC50,[5],2.75 µM (active)
same,outcome,[6],inactive
COC(=O)c1cccc(C)c1S(=O)(=O)NC(=O)Nc1nc(OCC(F)(F)F)nc(N(C)C)n1,outcome,Caspase-3 (Homo sapiens),inactive
same,outcome,[3],inactive
COC(=O)CSc1cc(N=c2sc(=O)n3n2CCCC3)c(F)cc1Cl,outcome,[7],inactive
COC(=O)c1ccccc1C(=O)O,AC50,[5],5.84 µM (active)
same,outcome,[8],inactive
CC1(C)C(C=C(Cl)Cl)C1C(=O)OCc1cccc(Oc2ccccc2)c1 (stereo not given),outcome,[5],inactive
same,AC50,[9],40.2 µM (active)
CCCN(CCC)C(=O)SCC,AC50,[5],8.68 µM (active)
same,outcome,[5],inactive
COc1nc(C)nc(NC(=O)NS(=O)(=O)c2ccccc2OCCCl)n1,AC50,[5],0.0177 µM (active)
same,outcome,[6],inactive
c1ccc2[nH]c(-c3cscn3)nc2c1,AC50,[4],25 µM (active)
C[C@]12CC[C@@H]3c4ccc(O)cc4C[C@@H](CCCCCCCCCS(=O)CCCC(F)(F)C(F)(F)F)[C@H]3[C@@H]1CC[C@@H]2O (stereo not given in full),outcome,[9],inactive
same,outcome,[3],inactive
CCCOC(=O)c1ccc(C(=O)OCCC)nc1,AC50,[5],6.74 µM (active)
Cc1nn(C)c(Oc2ccccc2)c1C=NOCc1ccc(C(=O)OC(C)(C)C)cc1,AC50,[5],3.32 µM (active)
same,outcome,[10],inactive
C#CCOC(=O)[C@@H](C)Oc1ccc(Oc2ncc(Cl)cc2F)cc1,AC50,[5],1.5 µM (active)
same,outcome,[8],inactive
same,AC50,[11],1.1 µM (active)
same,AC50,"rat CYP2C6, gene 293989",0.31 µM (active)
CCCCOC(=O)[C@@H](C)Oc1ccc(Oc2ccc(C(F)(F)F)cn2)cc1,outcome,[5],inactive
same,outcome,[6],inactive
same,outcome,[9],inactive
N[C@@H](Cc1cc(I)c(Oc2ccc(O)c(I)c2)c(I)c1)C(=O)O,AC50,[2],8.73 µM (active)
same,AC50,[9],25.9 µM (active)
same,outcome,CDK2 (gene 1017),inactive
OB(O)O,outcome,[12],inactive
CN(C)C(=O)Nc1ccc(Cl)c(Cl)c1,AC50,[8],0.316 µM (active)
same,AC50,"rat CYP3A1, gene 25642",5.82 µM (active)
same,outcome,[6],inactive
CCCCOC(=O)C(C)Oc1ccc(Oc2ccc(C(F)(F)F)cn2)cc1 (stereo not given),outcome,[5],inactive
same,AC50,[9],25 µM (active)

# Reference: PubChem BioAssay (EPA / NIEHS)
